Source: PubChem
Hits are enriched below; roughly 21% of the tested compounds scored in any of these assays.
IL1B secr inh – qHTS for Inhibitors of Inflammasome Signaling: IL-1-beta AlphaLISA Primary Screen. THP-1 LPS/ATP IL-1B secretion, AlphaLISA, 16 h; active compounds read low. activity change, % at 57.5 µM. actives 4.7% (n = 360,000). AID 743279, 2014; in the data active means activity change below about -50%; inconclusive means mostly about -30% to -49%
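Secreted IL-1B measured by AlphaLISA bead assay after 16 h compound exposure of THP-1 cells; compounds (final up to 57.5 uM) added 1 h before LPS (250 ng/mL) and ATP (1.25 mM) stimulation; lower signal means less secretion.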
TDP1 cell noCPT – qHTS for Inhibitors of human tyrosyl-DNA phosphodiesterase 1 (TDP1): qHTS in cells in absence of CPT | actives 15% (n = 420,000) | DT40 Tdp1-/- hTDP1 cells, no CPT, ATP luminescence, 48 h | Potency, µM (highest dose often 46.2 µM), for inactives: top-dose activity change, negative = growth inhibition, most hits filed as inhibitors; further: potency means the concentration at half of the fitted maximal effect; nearly all actives have a fitted effect of over 55% in size
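Stably hTDP1-transfected Tdp1-null chicken DT40 cells were treated with library compounds minus camptothecin and grown for at least 48 hr at 37 °C, after which cellular ATP was quantified by luminescence.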
ELG1 DNA repair – qHTS screen for small molecules that inhibit ELG1-dependent DNA repair in human embryonic kidney (HEK293T) cells expressing luciferase-tagged ELG1 | HEK293T ELG1-luciferase reporter, luminescence, 16 h; DNA damage induced by 5-fluorouridine | Potency, µM (series often up to 46.1 µM), for inactives: at the highest dose activity change, negative = inhibition, hits mostly inhibitors | actives 2.3% (n = 330,000); further: potency means the concentration at half of the fitted maximal effect; nearly all actives have a fitted effect of over 55% in size
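5-Fluorouridine DNA damage + compound/DMSO, 2,000 cells/well, 16 h, 37 °C/5% CO2. ONE-Glo, 30 min RT, luminescence. Readout = decrease in reporter signal.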
Gal4-VP16 FLuc – VP16 counterscreen qHTS for inhibitors of ROR gamma transcriptional activity | actives 3.5% (n = 310,000) | Potency, µM (series often up to 53.6 µM), inactives show top-dose activity, negative = inhibition, most hits filed as inhibitors | Drosophila S2 Gal4-VP16 UAS-luciferase, luminescence, 20 h;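 further: Gal4-VP16 expression switched on by copper sulfate through the metallothionein promoter; potency means the concentration at half of the fitted maximal effect; nearly all actives have a fitted effect of over 50% in size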
RORgamma inh – qHTS for inhibitors of ROR gamma transcriptional activity | Drosophila S2 Gal4-RORgamma UAS-luciferase reporter, 20 h | Potency, µM (doses to about 53.6 µM), inactives show at the highest dose activity change, negative = inhibition, actives largely listed as inhibitors | actives 5.4% (n = 310,000) | AID 2551, 2010; further: potency means the concentration at half of the fitted maximal effect; nearly all actives have a fitted effect of over 60% in size
Target sequence (P51450 whole entry, looked up, the tested form may be a part): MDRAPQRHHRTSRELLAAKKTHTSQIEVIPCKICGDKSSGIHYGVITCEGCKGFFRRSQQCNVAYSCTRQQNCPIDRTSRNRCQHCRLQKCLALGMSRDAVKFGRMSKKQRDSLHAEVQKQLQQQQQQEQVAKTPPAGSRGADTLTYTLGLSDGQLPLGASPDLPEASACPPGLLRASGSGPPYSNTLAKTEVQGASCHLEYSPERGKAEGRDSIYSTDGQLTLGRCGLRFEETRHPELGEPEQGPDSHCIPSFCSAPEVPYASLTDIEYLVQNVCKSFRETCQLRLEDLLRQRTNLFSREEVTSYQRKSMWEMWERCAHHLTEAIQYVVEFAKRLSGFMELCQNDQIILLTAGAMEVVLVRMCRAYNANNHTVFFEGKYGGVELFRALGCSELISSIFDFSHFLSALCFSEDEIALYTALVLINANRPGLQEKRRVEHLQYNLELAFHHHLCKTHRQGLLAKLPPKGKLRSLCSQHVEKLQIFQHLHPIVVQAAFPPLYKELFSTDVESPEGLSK
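Drosophila S2 cells stably expressing Gal4-DBD/mouse RORγ fusion under metallothionein promoter plus UAS-luciferase; compound 1 h, then 700 uM CuSO4 induction for 20 h at ambient temperature; inhibition read as reduced luminescence.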
TDP1 cell CPT – qHTS for Inhibitors of human tyrosyl-DNA phosphodiesterase 1 (TDP1): qHTS in cells in presence of CPT; actives 12% (n = 420,000); chicken DT40 Tdp1-/-;hTDP1 cells + 20 nM CPT, ATP luminescence, 48 h; Potency, µM (top dose mostly 46.2 µM), for the others: at the highest dose activity change, negative = growth inhibition, most hits filed as inhibitors; further: potency means the concentration at half of the fitted maximal effect; nearly all actives have a fitted effect of over 55% in size
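Chicken DT40 Tdp1-/- cells complemented with human TDP1, 400 cells/well, exposed to compounds plus 20 nM camptothecin for at least 48 h at 37 C; viability read as ATP content by CellTiter-Glo luminescence.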
Starred values were filed as active, the others as inactive; i = inactive; ? = inconclusive; · = no result shown; [ ] = another dose, or the depositor's remark. Unless noted, the call rests on the fitted dose curve; in most records, active means well fitted curve in the direction sought with a large enough effect; inconclusive means small, poorly fitted or top-dose-only effect, or another doubt; inactive means no such curve, though single readings can be large; an effect the other way counts as inactive or inconclusive. On the % scale 0 is the no-effect control and ±100 the full control effect.

SMILES | IL1B secr inh | TDP1 cell noCPT | ELG1 DNA repair | Gal4-VP16 FLuc | RORgamma inh | TDP1 cell CPT
CCC(C)CCN1C(Nc2ccccc2)=NC[C@@H]1C (some centres not stated) | 4.7 | 11.6µM* | 1.1% | 1.3% | -10.4% | ?
COc1cccc(N2CCN(C(=O)C3CCC(=O)N(C4CCCCCC4)C3)CC2)c1 (configuration not stated) | i | 18.4µM* | ? | 0.2% | 38.6% | 14.6µM*
C=C(C)Cn1c(CCCNC(=O)C(C)(C)C)nc2ccccc21 | 25.3 | 23.1µM* | -25.4% | -27.6% | ? | 16.4µM*
Cc1cc(C)c2oc(-c3cccc(N)c3)nc2c1 | -2.4 | ? | ? | -9.5% | -31.3% | ?
CCC1=NN(C(=O)c2cccnc2)C(O)(C(F)(F)F)C1 (configuration not stated) | 0.4 | ? | -0.6% | ? | 11.2µM* | 16.4µM*
Oc1ccc(-c2cnns2)c(O)c1 | ? | 4.61µM* | ? | ? | ? | 4.11µM*
N#C/C(=C\c1cccc(Br)c1)C(=O)N1CCCCC1 | ? | 11.6µM* | ? | ? | 2.51µM* | 13µM*
CC(C)(C)c1cc[n+](C2=C([O-])c3ccccc3C(=O)/C2=N\S(=O)(=O)c2cccs2)cc1 | -87.8* | 4.61µM* | 2.91µM* | 8.91µM* | 11.2µM* | 2.31µM*
O=C(Cn1cnc2c(OCc3ccccc3)ncnc21)NCc1ccccc1 | 61.3 | 16.4µM* | -7.5% | · | · | ?
Cc1ccc2cc(NC(=O)c3ccccc3C)ccc2n1 | 1.5 | 0.7% | ? | -2.1% | -10.8% | -15.8%
Cc1ccc(NC(=O)CSc2ncnc3ccccc23)cc1S(=O)(=O)N1CCCCC1 | -95.5* | ? | ? | ? | ? | 25.9µM*
CNC[C@H](O)c1ccc(OC(=O)C(C)(C)C)c(OC(=O)C(C)(C)C)c1 | · | · | · | -26.2%[17 µM] | -5.7%[2.98 µM] | ·
CCOC(=O)CSCC(=O)N1N=C(c2cccs2)CC1c1ccc(F)cc1 (configuration not stated) | 0.0 | ? | 5.1% | -1.7% | -16.7% | 14.6µM*
CCCCC(=O)Nc1nc(C)c(-c2csc(Nc3ccccc3OC)n2)s1 | -19.3 | ? | 16.4µM* | -1.8% | 6.2% | 23.1µM*
O=C(Nc1ccncc1)c1cc(-c2ccccn2)nc2ccccc12 | 52.7 | -18.4% | 10.8% | -18.5% | 0.6% | 12.1%
Cc1ccc2[nH]c(C(=O)N/N=C/c3ccccc3O)c(C)c2c1 | 95.5 | 4.61µM* | 2.31µM* | 6.31µM* | 1µM* | 4.61µM*
CCCNC(=O)CN1C(=O)NC(c2ccccc2)(c2ccccc2)C1=O | -8.4 | 2.3% | 5.3% | -7.0% | -1.1% | 10.5%
Cc1cc(F)ccc1S(=O)(=O)N1CCCOC1CNC(=O)C(=O)NCc1ccccn1 (configuration not stated) | 0.0 | -3.6% | 1.8% | -8.3% | 12.4% | 1.0%
CC(=O)N[C@H]1[C@H]([C@H](O)[C@H](O)CO)OC(C(=O)O)=C[C@@H]1N=C(N)N | · | -16.5% | · | · | · | -19.5%
N#C/C(=C\c1cccc(O)c1)C(=O)N1CCCCC1 | -73.4* | ? | ? | -27.1% | 5.6%[1.91 µM] | 15.1%
O=C1c2[nH]nc(-c3ccccc3O)c2C(c2ccccc2)N1Cc1ccco1 (configuration not stated) | -25.9 | 20.6µM* | -9.5% | ? | ? | 23.1µM*
COc1ccc2nc(N(Cc3cccnc3)C(=O)c3ccc(Cl)cc3)sc2c1 | · | -21.3% | · | · | · | -0.9%
CC(C)Oc1ccc(C(=O)Nc2cc(S(=O)(=O)N3CCOCC3)ccc2N2CCOCC2)cc1 | -7.3 | 20.6µM* | ? | · | · | ?
Cc1cc([N+](=O)[O-])cc2c1NC(=O)C2(O)N1CCOCC1 (configuration not stated) | 0.0 | -19.0% | 10.5% | ? | 11.2µM* | ?
C[C@H]1CN([C@@H](C)CO)C(=O)CCCn2cc(nn2)CO[C@@H]1CN(C)C(=O)Nc1cccc(Oc2ccccn2)c1 | -7.7 | -2.0% | · | · | · | -17.8%
SMILES | IL1B secr inh | TDP1 cell noCPT | ELG1 DNA repair | Gal4-VP16 FLuc | RORgamma inh | TDP1 cell CPT
CCn1cc(C(=O)N2CCN(c3cc(Cl)ccc3C)CC2)c2cc(OC)c(OC)cc2c1=O | · | ? | · | · | · | 11.6µM*
Cc1ccc(S(=O)(=O)N2[C@@H](CO)CO[C@H]2CC(=O)c2cccc3ccccc23)cc1 | -21.1 | ? | · | · | · | ?
COc1cc(C2NC(=S)NC(c3ccccc3)=C2C(C)=O)cc(Cl)c1OCC(=O)O (configuration not stated) | 5.0 | -7.1% | 24.9% | -4.5% | -1.7% | -11.3%
COc1ccc(O)c(/C=N/NC(=O)CCC(=O)Nc2ccc(C)cc2)c1 | 67.8 | 20.6µM* | ? | -17.2% | 6.31µM* | ?
C=CCOn1c(=O)c(-c2ccc(Cl)cc2)[n+]([O-])c2ccccc21 | 9.7 | 2.8% | -2.7% | 10.8% | 0.8% | -11.1%
COc1ccc(S(=O)(=O)Nc2cccc3c2O[C@H](CN(C)C(=O)NC(C)C)[C@@H](C)CN([C@H](C)CO)C3=O)cc1 | 0.0 | 4.0% | 25.9% | · | · | -19.2%
COc1ccc(CNC(=S)NCc2ccc(OC(C)C)cc2)cc1 | -2.4 | ? | -0.9% | -22.0% | ? | -27.7%
COc1ccc(-c2csc(C(C)(O)c3cccc(F)c3)n2)cn1 (configuration not stated) | 12.6 | 23.1µM* | · | · | · | 23.1µM*
Cc1cnc(NC(=O)C2(C)CCN2C(=O)C(C)C)s1 (configuration not stated) | 24.3 | -8.0% | · | · | · | 2.1%
CC(C)Cn1c(C(C)C)nc([N+](=O)[O-])c1Sc1ccc(Cl)cn1 | -8.8 | ? | -6.9% | -5.1% | 5.5% | ?
COc1cc([N+](=O)[O-])ccc1NC(=O)CCCOc1cccc(C)c1C | -20.1 | -9.9% | -9.6% | ? | 20µM* | -7.8%
CC(CCc1ccccc1)NC(=O)CSc1n[nH]c(-c2ccc(F)cc2)n1 (configuration not stated) | · | 23.1µM* | · | · | · | ?
COc1ccc(-c2nn(C)c3sc(C(=O)Nc4cccc(F)c4)cc23)cc1OC | · | 10.3µM* | · | · | · | 14.6µM*
FC(F)(F)c1cnc(NNC(=S)Nc2ccccc2Cl)c(Cl)c1 | -51.8* | 18.4µM* | ? | 10µM* | ? | ?
O=C(NCCc1c[nH]c2ccccc12)N[C@@H](Cc1ccccc1)C(=O)O | 6.9 | -12.0% | -6.4% | -0.4% | -0.4% | -12.5%
CCC(=O)c1ccc(N2CCN(C(=O)c3ccccc3Br)CC2)c(F)c1 | -54.6* | 10.3µM* | ? | ? | -56.3% | ?
O=C1NC[C@@H](CCCCN2CCN(CCc3ccccc3)C(=O)C2=O)N(CC2CCCCC2)C1=O | 47.8 | -2.7% | · | · | · | -3.0%
